Results on ten molecules are retold here after PubChem BioAssay (Tox21).

Records with an inconclusive call do not appear. The source made the active and inactive calls. Unless noted, the call rests on the fitted dose curve; in most records, active means well fitted curve in the direction sought with a large enough effect in the repeat runs; inconclusive means weak or mixed curves; inactive means no such curve, though single readings can be large; an effect the other way counts as inactive or inconclusive.

Assay [1] in a line: qHTS assay to identify aromatase inhibitors - cell viability counter screen (AID 743084).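 Further: cells stimulated with testosterone during compound exposure; nearly all actives have a fitted effect of over 55% in size.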
The target of assay [2] is Aryl hydrocarbon receptor (Homo sapiens) (UniProt P35869). As to the kind of experiment: qHTS assay to identify small molecule that activate the aryl hydrocarbon receptor (AhR) signaling pathway (AID 743085).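 Further: HG2L7.5c1 human HepG2 liver cells with stably integrated DRE-driven firefly reporter; series mostly up to about 70 µM; nearly all actives have a fitted effect of over 15% in size.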 Put shortly: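 Stably transfected human liver carcinoma cells (HG2L7.5c1; 20 DRE-firefly luciferase) were incubated 5 h, dosed, and kept 24 h at 37C. Agonism was scored from increased luciferase luminescence.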
Aryl hydrocarbon receptor (Homo sapiens), sequence (P35869 whole entry, looked up): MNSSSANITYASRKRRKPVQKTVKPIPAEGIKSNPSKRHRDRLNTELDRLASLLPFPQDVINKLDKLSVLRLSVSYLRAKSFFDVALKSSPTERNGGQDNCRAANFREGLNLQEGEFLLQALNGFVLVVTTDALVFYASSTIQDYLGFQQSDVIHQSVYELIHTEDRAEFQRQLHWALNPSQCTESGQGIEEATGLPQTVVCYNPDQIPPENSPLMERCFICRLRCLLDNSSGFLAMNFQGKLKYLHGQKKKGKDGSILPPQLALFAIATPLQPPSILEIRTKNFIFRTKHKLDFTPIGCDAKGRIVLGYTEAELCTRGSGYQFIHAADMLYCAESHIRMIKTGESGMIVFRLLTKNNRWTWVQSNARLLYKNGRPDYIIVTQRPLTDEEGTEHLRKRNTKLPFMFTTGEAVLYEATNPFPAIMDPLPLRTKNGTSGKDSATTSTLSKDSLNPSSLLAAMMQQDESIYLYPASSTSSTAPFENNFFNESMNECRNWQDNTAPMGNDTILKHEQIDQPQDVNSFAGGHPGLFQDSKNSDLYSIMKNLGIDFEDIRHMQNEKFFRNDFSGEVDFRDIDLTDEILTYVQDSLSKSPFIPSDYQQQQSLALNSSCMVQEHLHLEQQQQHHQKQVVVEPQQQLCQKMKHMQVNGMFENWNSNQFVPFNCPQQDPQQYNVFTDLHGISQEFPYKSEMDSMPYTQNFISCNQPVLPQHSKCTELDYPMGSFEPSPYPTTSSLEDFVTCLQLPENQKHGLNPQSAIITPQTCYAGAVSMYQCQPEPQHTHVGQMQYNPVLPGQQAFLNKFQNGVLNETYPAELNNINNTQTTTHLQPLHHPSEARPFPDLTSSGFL

Assay [3] can be described thus: qHTS assay to identify small molecule that activate the aryl hydrocarbon receptor (AhR) signaling pathway - cell viability counter screen (AID 743086). Further: series mostly up to about 70 µM; nearly all actives have a fitted effect of over 45% in size. The method in brief: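 Cytotoxicity counter screen: CellTiter-Fluor signal (30 min, 37 C) in 4000 HepG2 cells/well carrying the DRE-luciferase reporter, following 24 h compound exposure at 37 C.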
The target in assay [4] is Peroxisome proliferator-activated receptor gamma (Homo sapiens) (UniProt P37231). Briefly: qHTS assay to identify small molecule agonists of the peroxisome proliferator-activated receptor gamma (PPARg) signaling pathway (AID 743094; active means well fitted activation curve with a large enough effect in the signal ratio in the repeat runs, not every such curve was filed as active; the % refers to the signal ratio). The method in brief: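 Beta-lactamase FRET fluorescence was the read-out after a 1 h room-temperature substrate step, following 17 h compound treatment at 37C of HEK293H cells expressing a UAS-driven bla reporter responsive to PPARg.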
Peroxisome proliferator-activated receptor gamma (Homo sapiens), sequence (P37231 whole entry, looked up): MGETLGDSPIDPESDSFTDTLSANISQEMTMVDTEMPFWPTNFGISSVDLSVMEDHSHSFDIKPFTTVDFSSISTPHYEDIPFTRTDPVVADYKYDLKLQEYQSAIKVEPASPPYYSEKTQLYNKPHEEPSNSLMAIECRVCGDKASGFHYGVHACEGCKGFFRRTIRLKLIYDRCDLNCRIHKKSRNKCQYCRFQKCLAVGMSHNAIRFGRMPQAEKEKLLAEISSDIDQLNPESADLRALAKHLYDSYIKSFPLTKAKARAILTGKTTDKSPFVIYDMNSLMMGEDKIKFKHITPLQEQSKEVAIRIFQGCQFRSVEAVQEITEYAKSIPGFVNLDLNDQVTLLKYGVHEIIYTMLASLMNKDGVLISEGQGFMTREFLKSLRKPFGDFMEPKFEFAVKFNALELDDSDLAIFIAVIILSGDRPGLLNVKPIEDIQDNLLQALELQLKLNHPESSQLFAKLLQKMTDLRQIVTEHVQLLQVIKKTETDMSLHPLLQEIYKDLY

Assay [5] can be described thus: qHTS assay to identify small molecule antagonists of the peroxisome proliferator-activated receptor gamma (PPARg) signaling pathway - cell viability counter screen (AID 743194). Further: nearly all actives have a fitted effect of over 55% in size. The conditions noted are these: Potency: co-treated with 50 nM rosiglitazone. The method in brief:
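Viability was measured as CellTiter-Glo luminescence in GeneBLAzer PPARg UAS-bla HEK293H cells. These cells had been exposed 17 h at 37 C to compounds together with rosiglitazone at 50 nM final, with the beta-lactamase readout taken in the same wells.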

Assay [6] can be described thus: qHTS assay for small molecule agonists of the antioxidant response element (ARE) signaling pathway (AID 743202; active means well fitted activation curve with a large enough effect in the signal ratio in the repeat runs, not every such curve was filed as active; the % refers to the signal ratio). Put shortly: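 An ARE-responsive beta-lactamase gene stably integrated in HepG2 cells serves as reporter. After 5 h plating and 16 h compound incubation at 37 C, fluorescence of the B/G FRET substrate was measured.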
The nature of assay [7]: qHTS assay for small molecule agonists of the antioxidant response element (ARE) signaling pathway - cell viability counter screen (AID 743203; calls by dose curve; further: nearly all actives have a fitted effect of over 55% in size). Put shortly: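 HepG2 cells carrying ARE-driven beta-lactamase; 2,000 cells/well; 5 hrs plating; compound pinned from DMSO; 16 hrs 37C/5% CO2; CellTiter-Glo added; 30 min RT; luminescence.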
Assay [8] in a line: qHTS assay for small molecule activators of the heat shock response signaling pathway - cell viability counter screen (AID 743209). Further: nearly all actives have a fitted effect of over 50% in size. The method in brief: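 Luminescence from CellTiter-Glo, added after the beta-lactamase FRET read, gave the viability signal. Cells were HSE-bla HeLa treated with DMSO-dissolved compounds for 5 h at 37 C following overnight plating.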
Assay [9] in a line: qHTS assay for small molecule activators of the heat shock response signaling pathway (AID 743210; active means well fitted activation curve with a large enough effect in the signal ratio in the repeat runs, with a control signal flat, not every such curve was filed as active; the % refers to the signal ratio;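 further: HeLa cells with beta-lactamase reporter driven by heat shock elements; series mostly up to about 63 µM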). The method in brief:
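In HSE-bla HeLa cells, 5 h compound incubation (37 C) precedes addition of LiveBLAzer B/G substrate; after 2.5 h at room temperature, fluorescence intensity indicates reporter induction.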

Assay [10] is described as follows: qHTS assay to identify small molecule agonists of the peroxisome proliferator-activated receptor delta (PPARd) signaling pathway - cell viability counter screen (AID 743211). Further: nearly all actives have a fitted effect of over 55% in size. Further: potency means the concentration at half of the fitted maximal effect. The method in brief:
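In the same wells used for beta-lactamase reporter measurement, cytotoxicity is scored by CellTiter-Glo. HEK293H PPARd-bla cells receive compound for 17 h at 37C following a 5 h settling period.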

Assay [11] has as its target Peroxisome proliferator-activated receptor delta (Homo sapiens) (UniProt Q03181). As to the kind of experiment: qHTS assay to identify small molecule agonists of the peroxisome proliferator-activated receptor delta (PPARd) signaling pathway (AID 743212; calls by dose curve). Put shortly: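 HEK293H UAS-bla reporter cells, human PPARd system; compounds delivered in DMSO after 5 h plating, then at 37 C. Beta-lactamase FRET read, 2 h RT substrate step.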

Assay [12] is described as follows: qHTS assay to identify small molecule antagonists of the peroxisome proliferator-activated receptor delta (PPARd) signaling pathway - cell viability counter screen (AID 743213). Further: nearly all actives have a fitted effect of over 50% in size. The method in brief: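 In this counter screen, HEK293H cells carrying a UAS-beta-lactamase reporter are co-treated with test compounds and 300 nM L165041 (final) for 17 h at 37 C; cell viability is quantified by CellTiter-Glo luminescence.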

Assay [13] has as its target Peroxisome proliferator-activated receptor delta (Homo sapiens) (UniProt Q03181). As to the kind of experiment: qHTS assay to identify small molecule antagonists of the peroxisome proliferator-activated receptor delta (PPARd) signaling pathway (AID 743215; active means well fitted inhibition curve with a large enough effect in the signal ratio in the repeat runs, not every such curve was filed as active; the % refers to the signal ratio;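 further: cells stimulated with agonist L165041 at 300 nM final during compound exposure; series mostly up to about 62 µM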). Put shortly: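 Read-out is beta-lactamase FRET fluorescence, measured 2 h after substrate addition at room temperature. Beforehand, UAS-bla HEK293H cells carrying the PPARd reporter were exposed to compounds with L165041 at 300 nM final for 17 h at 37 C.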

Assay [14] can be described thus: qHTS assay to identify small molecule agonists of the farnesoid-X-receptor (FXR) signaling pathway - cell viability counter screen (AID 743218). Further: nearly all actives have a fitted effect of over 45% in size. Put shortly:
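HEK 293T FXR-bla cells; 5 h pre-incubation, 16 h compound exposure at 37 C; LiveBLAzer substrate 2 h RT, then CellTiter-Glo 30 min RT, luminescence.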

Assay [15] concerns the target Vitamin D3 receptor (Homo sapiens) (UniProt P11473). Briefly: qHTS assay to identify small molecule antagonists of the vitamin D receptor (VDR) signaling pathway (AID 743223; active means well fitted inhibition curve with a large enough effect in the signal ratio in the repeat runs, not every such curve was filed as active; the % refers to the signal ratio). Put shortly:
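Inhibition of agonist-driven VDR signalling is scored in VDR-bla cells: 3 nM final 1alpha,25-dihydroxyvitamin D3 plus compound, 16 h at 37C, then beta-lactamase detection by FRET substrate fluorescence after 2 h.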

For assay [16], the target named is Bile acid receptor (Homo sapiens) (UniProt Q96RI1). As to the kind of experiment: qHTS assay to identify small molecule antagonists of the farnesoid-X-receptor (FXR) signaling pathway (AID 743217; active means well fitted inhibition curve with a large enough effect in the signal ratio in the repeat runs, not every such curve was filed as active; the % refers to the signal ratio). The method in brief: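 HEK 293T FXR-UAS-bla, 5000 cells/well; compound + CDCA 50 uM final; 16 h, 37 °C; B/G FRET substrate 2 h RT; fluorescence.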
Bile acid receptor (Homo sapiens), sequence (Q96RI1 whole entry, looked up): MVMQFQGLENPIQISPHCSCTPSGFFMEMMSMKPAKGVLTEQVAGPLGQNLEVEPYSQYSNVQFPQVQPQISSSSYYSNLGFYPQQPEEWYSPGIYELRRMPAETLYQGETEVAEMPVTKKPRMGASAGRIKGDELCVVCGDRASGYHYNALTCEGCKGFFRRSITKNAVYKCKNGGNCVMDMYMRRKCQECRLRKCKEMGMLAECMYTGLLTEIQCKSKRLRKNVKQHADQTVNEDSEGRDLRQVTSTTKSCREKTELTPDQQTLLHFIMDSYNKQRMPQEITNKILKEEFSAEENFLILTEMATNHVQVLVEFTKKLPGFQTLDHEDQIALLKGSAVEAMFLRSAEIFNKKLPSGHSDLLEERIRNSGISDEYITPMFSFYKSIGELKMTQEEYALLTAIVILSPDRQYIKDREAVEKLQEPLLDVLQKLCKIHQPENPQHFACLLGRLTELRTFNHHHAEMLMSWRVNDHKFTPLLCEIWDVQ
Assay [17] shares this target. As to the kind of experiment: qHTS assay to identify small molecule agonists of the farnesoid-X-receptor (FXR) signaling pathway (AID 743220; active means well fitted activation curve with a large enough effect in the signal ratio in the repeat runs, not every such curve was filed as active; the % refers to the signal ratio). Put shortly: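 Beta-lactamase reporter under UAS control in GeneBLAzer FXR HEK 293T cells (5000/well) measured with LiveBLAzer FRET substrate after 2 h at room temperature. Compound exposure lasted 16 h at 37C.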
Assay [18] can be described thus: qHTS assay to identify small molecule antagonists of the farnesoid-X-receptor (FXR) signaling pathway - cell viability counter screen (AID 743221; active means well fitted cell-killing curve with a large enough effect in the repeat runs, not every such curve was filed as active; further: nearly all actives have a fitted effect of over 50% in size). Put shortly:
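Here viability was scored by luminescence after CellTiter-Glo addition to wells already read for beta-lactamase. Prior treatment: compound plus CDCA (50 uM final), 16 h, 37 C, HEK 293T FXR-bla cells.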

In assay [19] the target is Vitamin D3 receptor (Homo sapiens) (UniProt P11473). As to the kind of experiment: qHTS assay to identify small molecule agonists of the vitamin D receptor (VDR) signaling pathway (AID 743222; calls by dose curve). Put shortly:
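VDR-bla cells, 2,000/well; 4 h preincubation 37C; cpd (DMSO) 16 h; LiveBLAzer B/G substrate 2 h RT; fluorescence intensity read.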

Assay [20] has as its target Peroxisome proliferator-activated receptor gamma (Homo sapiens) (UniProt P37231). Briefly: qHTS assay to identify small molecule antagonists of the peroxisome proliferator-activated receptor gamma (PPARg) signaling pathway (AID 743191; calls by dose curve; further: series mostly up to about 63 µM; nearly all actives have a fitted effect of over 30% in size). Put shortly:
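Beta-lactamase reporter under UAS control in HEK293H PPARg-bla cells; compound treatment 17 h at 37C. Read-out: fluorescence intensity after 1 h room-temperature incubation with LiveBLAzer B/G FRET substrate.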

Peroxisome proliferator-activated receptor delta (Homo sapiens), sequence (Q03181 whole entry, looked up): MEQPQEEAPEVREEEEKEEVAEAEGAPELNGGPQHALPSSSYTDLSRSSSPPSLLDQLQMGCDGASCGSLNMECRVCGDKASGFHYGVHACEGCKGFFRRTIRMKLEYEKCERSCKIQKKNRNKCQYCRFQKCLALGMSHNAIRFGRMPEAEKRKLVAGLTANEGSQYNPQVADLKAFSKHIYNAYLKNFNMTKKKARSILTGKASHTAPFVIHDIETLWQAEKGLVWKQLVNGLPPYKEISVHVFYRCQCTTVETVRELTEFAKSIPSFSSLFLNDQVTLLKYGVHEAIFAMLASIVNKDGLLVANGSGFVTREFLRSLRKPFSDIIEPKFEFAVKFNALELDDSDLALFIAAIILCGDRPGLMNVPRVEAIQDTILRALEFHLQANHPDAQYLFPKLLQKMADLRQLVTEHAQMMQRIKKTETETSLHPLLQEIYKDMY
Vitamin D3 receptor (Homo sapiens), sequence (P11473 whole entry, looked up): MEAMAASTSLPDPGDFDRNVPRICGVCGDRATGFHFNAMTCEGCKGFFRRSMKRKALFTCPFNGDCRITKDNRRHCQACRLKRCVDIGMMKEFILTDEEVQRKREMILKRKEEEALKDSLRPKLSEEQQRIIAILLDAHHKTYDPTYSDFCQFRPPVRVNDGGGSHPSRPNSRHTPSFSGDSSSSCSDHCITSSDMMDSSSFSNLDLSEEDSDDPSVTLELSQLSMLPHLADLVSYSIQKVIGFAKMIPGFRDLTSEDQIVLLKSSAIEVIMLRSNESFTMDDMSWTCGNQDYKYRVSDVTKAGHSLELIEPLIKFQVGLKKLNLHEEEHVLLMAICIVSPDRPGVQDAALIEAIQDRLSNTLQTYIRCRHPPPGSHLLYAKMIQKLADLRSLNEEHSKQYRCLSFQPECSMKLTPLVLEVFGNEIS

Regarding `O=Cc1ccc(Cl)cc1Cl`, the Potency result in [1], in assay [2], in [3], in [4], in assay [5] and in assay [6] was “inactive” throughout. For the same molecule, the Potency result in assay [7], in [8], in [10], in assay [12], in assay [13] and in assay [14] was “inactive” throughout. Besides, the outcome in assay [9], in [11] and in [15] was inactive.

Consider `O=NN1CCCCCC1`, for which the Potency result in assay [1], in assay [2], in assay [3], in assay [4], in assay [5] and in assay [6] was “inactive” in each case. Further, the Potency result in assay [7], in assay [8], in assay [10], in assay [12], in assay [16] and in assay [14] was “inactive” throughout. Also, the Potency entry in assay [18] was “inactive”. The molecule was called inactive in assay [9], in [17] and in [15].

Regarding `CCOP(=O)(OCC)O/C(=C/Cl)c1ccc(Cl)cc1Cl`, the Potency result in assay [1], in assay [2], in [3], in assay [4], in assay [5] and in [7] was “inactive” in each case. Besides, the Potency entry in [8], in [10], in assay [12], in assay [13], in [14] and in assay [18] was “inactive” throughout. The molecule was called inactive in assay [9], in assay [11], in assay [19] and in assay [15].

Regarding `CCCCN(N=O)C(=N)N[N+](=O)[O-]`, the Potency entry in [1], in assay [2], in assay [3], in [4], in [5] and in [6] was “inactive” in each case. The Potency result in assay [7], in assay [10], in assay [12], in [13], in [14] and in [18] was “inactive” each time. In addition, the outcome in assay [11], in assay [19] and in [15] was inactive.

As for `COC(=O)C(Cl)C(=O)OC`, the Potency result in assay [1], in assay [2], in assay [3], in assay [4], in assay [5] and in assay [7] was “inactive” throughout. Besides, the Potency result in [10], in [12], in assay [13] and in [18] was “inactive” in each case. The molecule was called inactive in assay [9], in assay [11] and in assay [17].

Take `O=C(O)C(F)(F)C(F)(F)C(F)(F)C(F)(F)C(F)(F)C(F)(F)C(F)(F)C(F)(F)C(F)(F)C(F)(F)F`: the Potency entry in assay [1], in assay [2], in [3], in assay [4], in assay [5] and in assay [7] was “inactive” in each case. Moreover, the Potency entry in [8], in assay [10], in [12], in assay [16], in assay [14] and in assay [18] was “inactive” each time. Moreover, the result in assay [9], in [17], in [19] and in [15] was inactive.

Turning to `CC(=O)[C@H]1CC[C@H]2[C@@H]3CC[C@H]4C[C@](C)(O)CC[C@]4(C)[C@H]3CC[C@]12C`, the Potency entry in [1], in [2], in [3], in assay [4], in [5] and in [7] was “inactive” in each case. The Potency entry in assay [8], in assay [10], in assay [12], in [13], in [14] and in assay [18] was “inactive” throughout. For the same molecule, the result in [9] and in assay [11] was inactive.

As to `II`, the Potency result in assay [1], in [2], in [3], in [4], in assay [5] and in [6] was “inactive” throughout. Also, the Potency entry in assay [7], in assay [8], in assay [10], in assay [12], in assay [13] and in assay [14] was “inactive” each time. Also, the Potency entry in assay [18] was “inactive”. Also, the result in [9], in [11] and in [15] was inactive.

For `COC(C)(C)CCC[C@H](C)C/C=C/C(C)=C/C(=O)OC(C)C`, the Potency entry in assay [1], in [2], in assay [3], in assay [4], in assay [12] and in assay [18] was “inactive” each time. For the same molecule, in assay [10], the Potency is 38.9 µM (active).

Turning to `C#CCOC(C(=O)OCCN(C)C)(c1ccccc1)c1ccccc1`, the Potency result in [1], in assay [2], in assay [3], in assay [20], in assay [5] and in assay [6] was “inactive” in each case. Also, the Potency entry in assay [7], in assay [8], in assay [10], in assay [12], in assay [13] and in assay [14] was “inactive” in each case. Besides, in [18], the Potency entry is “inactive”. Moreover, the call in [9] and in [11] was inactive.
